Source: PMC4552634, “A New Set of Chemical Starting Points with Plasmodium falciparum Transmission-Blocking Potential for Antimalarial Drug Discovery” (PLoS ONE, 2015)
Where two headings read alike, the source gives them in different places. Hit rate of the full screen: of about 13,000 compounds, about 3,200 (25%) showed an effect of 50% or more. This is one part of the list.

Tested on: P. falciparum stage V gametocytes
Design: BacTiter-Glo ATP luminescence viability of purified stage V gametocytes in 384-well plates, per cent inhibition versus DMSO
Conditions: 48 h, 5 µM, inhibitor

CC(C)c1ccc(NC(=O)c2ccc(C(=O)NC3CCN(Cc4ccccc4)CC3)cc2)cc1 [TCMDC-136752]
% Inhibition: -24.91%

Cc1cc(NCCCCCCCCNc2cc(C)nc3ccccc23)c2ccccc2n1 [TCMDC-137746]
% Inhibition: 113.6%

CC(Oc1ccc(Cl)cc1)C(=O)NCCC1CCN(CCCCCNC(=O)/C=C/c2ccc(Cl)c(Cl)c2)CC1 (stereo not drawn) [TCMDC-140003]
% Inhibition: 96.79%

CCc1[nH]nc(C(=O)Nc2cccc(N3CCCC3)c2)c1C [TCMDC-124845]
% Inhibition: -34.24%

CCOC(=O)c1ccc(NC(=O)Nc2ccc(-c3ccc(-c4nc5cccc(C)c5[nH]4)s3)cc2)cc1 [TCMDC-133259]
% Inhibition: -10.61%

Cc1ccccc1CNc1noc(-c2sccc2Br)n1 [TCMDC-134183]
% Inhibition: -16.29%

Nc1ncc(-c2ccsc2)cc1-c1nc2ccccc2[nH]1 [TCMDC-133557]
% Inhibition: 13.31%

O=C(Nc1cccc(C(F)(F)F)c1)c1ccc(S(=O)(=O)NC2CCN(CC3CCCCC3)CC2)cc1 [TCMDC-132773]
% Inhibition: 84.32%

COc1ccccc1CCNC(=O)c1cnc(N2CCN(c3ccncc3)CC2)c(Cl)c1 [TCMDC-134595]
% Inhibition: 89.83%

CC(C)(C)OC(=O)N[C@@H](Cc1ccccc1)C(=O)Nc1cccc(-c2cccc(NC(=O)[C@H](Cc3ccccc3)NC(=O)OC(C)(C)C)c2)c1 [TCMDC-131873]
% Inhibition: -20.04%

Cc1[nH]c(C)c(-c2ccc(Cl)cc2)c(=O)c1I [TCMDC-137424]
% Inhibition: 41.94%

N#Cc1ccc2c(c1)CCN(CCC1CCC(NC(=O)/C=C/c3ccc4[nH]ccc4c3)CC1)CC2 (stereo not drawn) [TCMDC-139666]
% Inhibition: 5.34%

Nc1nc(N)c2c(ccc3c2ccn3CCCC(F)(F)F)n1 [TCMDC-138622]
% Inhibition: 32.41%

N#Cc1ccc(-c2ccc(C(=O)NCCCCN3CCC(c4cc(Br)c5c(c4OCC(N)=O)CCCC5)CC3)cc2)cc1 [TCMDC-135263]
% Inhibition: -29.4%

COc1ccc(-c2nc(NC(=O)CSc3ccccc3)sc2C)cc1 [TCMDC-123814]
% Inhibition: 23.99%

CN1CCN(CCNc2c3ccccc3nc3ccc4ccccc4c23)CC1 [TCMDC-137724]
% Inhibition: 54.46%

CCN(CCCN1CCCCC1)c1cc(C)nc(Nc2ccc(C)c(Br)c2)n1 [TCMDC-132436]
% Inhibition: 25.65%

COc1ccc(-c2ccc(NC(=O)c3cccc(C#N)c3)cc2)cc1CN1CCN(C)CC1 [TCMDC-132532]
% Inhibition: 1.481%

Cc1nc2sccn2c1C(=O)NCCc1ccccc1Cl [TCMDC-136538]
% Inhibition: 1.524%

CN(c1ccc2c(c1)nc(Nc1cc(C(C)(C)C)on1)n2C)c1ccnc(Nc2ccc(CS(C)(=O)=O)cc2)n1 [TCMDC-141892]
% Inhibition: -9.766%

O=C(/C=C/c1ccc(C(F)(F)F)cc1)NCCCCCN1CCN(C(=O)Nc2ccc(Cl)c(Cl)c2)CC1 [TCMDC-136094]
% Inhibition: -8.361%

CCCC(=O)Nc1ccc(OCCCN(Cc2ccccc2F)c2ccc(C#N)c(C(F)(F)F)c2)cc1 [TCMDC-135449]
% Inhibition: 24.41%

Cc1nc2ccc3ccc(CNc4ccc(C(=O)N[C@@H](CCC(=O)O)C(=O)N[C@@H](Cc5cccs5)C(=O)O)c(F)c4)cc3c2c(=O)[nH]1 [TCMDC-137819]
% Inhibition: 7.673%

CC(=O)Nc1nc(C(=O)Nc2ccc(-c3cccc(-c4nc5ccc(C(F)(F)F)cc5[nH]4)c3)cc2)cs1 [TCMDC-137129]
% Inhibition: -34.14%

COC(=O)CN(C(=O)/C=C/c1ccc(Cl)c(Cl)c1)C1CCC(CN2CCC(c3c[nH]c4ccccc34)CC2)CC1 (stereo not drawn) [TCMDC-140320]
% Inhibition: 0.7085%

N#Cc1ccc2c(c1)CCN(CCC1CCC(NC(=O)/C=C/c3ccc(F)c4ccccc34)CC1)CC2 (stereo not drawn) [TCMDC-139664]
% Inhibition: -16.56%

CC(C)CCN1CCCN(Cc2cccc(C(=O)Nc3ccc(C(C)(C)C)cc3)c2)CC1 [TCMDC-136605]
% Inhibition: -26.48%

CCOC(=O)c1c(C)n(-c2ccc(Cl)cc2)c2ccc(OC(=O)C=Cc3ccccc3)cc12 [TCMDC-125715]
% Inhibition: -42.41%

CCCCCCn1ccc2c3c(N)nc(N)nc3ccc21 [TCMDC-137994]
% Inhibition: 106.4%

CCN1CCN(c2cc(C)c3cc(NC(=O)C=Cc4cccc(OC)c4OC)ccc3n2)CC1 [TCMDC-123803]
% Inhibition: -23.17%

CCNc1cc(C(=O)N[C@@H](Cc2ccccc2)[C@H](O)CNC23CCC(CC2)CC3)cc(N2CCCCS2(=O)=O)c1 [TCMDC-135390]
% Inhibition: 43.97%

N#Cc1cccc(C(=O)Nc2ccc(-c3nc4ccccc4[nH]3)cc2)c1 [TCMDC-124812]
% Inhibition: 70.91%

CC(CN(C)C)C(=O)Nc1cccc(-c2ccc(-c3nc4ccccc4[nH]3)s2)c1 (stereo not drawn) [TCMDC-137102]
% Inhibition: -38.48%

OCC1CCN(Cc2ccc(-c3cccc(-c4nc5ccc(C(F)(F)F)cc5[nH]4)c3)cc2)CC1 [TCMDC-133130]
% Inhibition: -16.83%

CCN(CC)CCCC(C)Nc1cc(C=Cc2ccc([N+](=O)[O-])cc2)nc2ccc(OC)cc12.O=P(O)(O)O (stereo not drawn) [TCMDC-124247]
% Inhibition: 98.87%

Cc1ccc2nc(-c3ccccc3Nc3ccnc4cc(-c5nccs5)ccc34)[nH]c2c1 [TCMDC-138345]
% Inhibition: 108.2%

O=C(Nc1ccc(-c2ccc(-c3nc4cc(C(F)(F)F)ccc4[nH]3)s2)cc1)c1c[nH]cn1 [TCMDC-136933]
% Inhibition: 1.444%

CCOc1ccc(-c2nonc2NC(=O)c2ccc(OC)cc2)cc1OCC [TCMDC-125208]
% Inhibition: 49.87%

CC(Oc1ccc(Cl)cc1)C(=O)Nc1cc(C(F)(F)F)ccc1-n1cncn1 (stereo not drawn) [TCMDC-125023]
% Inhibition: 17.82%

Cc1cccc2[nH]c(-c3ccc(-c4ccc(CN5CCN(CCN6CCOCC6)CC5)cc4)s3)nc12 [TCMDC-133930]
% Inhibition: 30.2%

COc1ccc2c(NN=Cc3cccnc3)ccnc2c1 [TCMDC-142029]
% Inhibition: 1.197%

COc1ccc(N2C(=O)c3c(c4ccccc4n3C)C2c2ccccc2O)cc1 (stereo not drawn) [TCMDC-124403]
% Inhibition: -39.6%

CCN(CC)CCN(Cc1ccc(-c2ccc(C(F)(F)F)cc2)cc1)C(=O)Cn1c(SCc2ccc(F)c(F)c2F)nc(=O)c2c1CCC2 [TCMDC-141063]
% Inhibition: 82.6%

N#CC1(CCCNCCc2ccc(O)cc2)CCCc2c(O)cccc21 (stereo not drawn) [TCMDC-137732]
% Inhibition: -11.73%

C=CCc1c(C(=O)NCC23CC4CC(CC(C4)C2)C3)[nH]c2ccccc2c1=O [TCMDC-136371]
% Inhibition: -9.366%

O=C(/C=C/c1ccc(Cl)c(Cl)c1)NCCCCCN1CCCN(C(=S)Nc2cccc(Cl)c2)CC1 [TCMDC-135894]
% Inhibition: 9.594%

COc1cc(OC)c(NC(=O)Nc2ccnc3ccccc23)cc1Cl [TCMDC-139463]
% Inhibition: 15%

Cc1ccc(NC(=O)c2ccc(C(=O)NC3CCN(CC4CCCCC4)CC3)cc2)cc1 [TCMDC-136747]
% Inhibition: -26.65%

OC1CCCN(Cc2ccc(-c3cccc(-c4nc5ccc(F)cc5[nH]4)c3)cc2)C1 (stereo not drawn) [TCMDC-133815]
% Inhibition: -14.67%

NC(=NCc1ccccc1Cl)NCCc1c[nH]c2ccccc12 [TCMDC-138012]
% Inhibition: -46.58%

CCC(CC(NCCCCNC(=O)c1ccc(NC(=O)c2ccc(Cl)cc2)cc1)c1ccccc1)c1ccccc1OC (stereo not drawn) [TCMDC-138580]
% Inhibition (% Inhibition): -0.1612%

CN1CCN(CCCN(Cc2cccc(-c3ccc(CNCc4ccc5c(c4)OCO5)cc3)c2)C(=O)Nc2ccccc2)CC1 [TCMDC-140596]
% Inhibition: 57.54%

CC=CCON1C(N)=NC(N)=NC1(C)C [TCMDC-131381]
% Inhibition: 17.92%

Cc1noc(C)c1-c1ccc2c(Nc3nccc4ccccc34)c(C(N)=O)cnc2c1 [TCMDC-136456]
% Inhibition: 97%

CC(=O)c1ccc2c(c1)CCN(CCC1CCC(NC(=O)c3cc4ccccc4[nH]3)CC1)CC2 (stereo not drawn) [TCMDC-139776]
% Inhibition: -25.73%

FC(F)(F)c1ccc2[nH]c(-c3ccc(-c4cccc(CNCCc5ccncc5)c4)s3)nc2c1.O=C(O)C(F)(F)F [TCMDC-132849]
% Inhibition: -1.104%

COc1ccc(C=C2SC(=O)NC2=Nc2ccccc2)c(OC)c1 [TCMDC-123697]
% Inhibition: 23.55%

COc1ccc(CCN(C)CCCOc2ccc(NC(=O)c3cccc4c(=O)c5ccccc5[nH]c34)cc2)cc1OC [TCMDC-132116]
% Inhibition: 43.65%

Cc1cccc2nc(-c3ccc(-c4ccc(CNCC5CCCO5)cc4)cc3)[nH]c12.O=C(O)C(F)(F)F (stereo not drawn) [TCMDC-133093]
% Inhibition: -8.859%

Nc1ccnc(N2CCC(CCOc3cc(C(F)(F)F)nc4c(C(F)(F)F)cccc34)CC2)c1 [TCMDC-141364]
% Inhibition: 15.98%

CC(C)(C)c1ccc(CNC(=O)/C=C/c2ccc(-c3nc4ccc(C(C)(C)C)cc4[nH]3)cc2)cc1 [TCMDC-140459]
% Inhibition: 15.07%

Cc1cccc(C(=O)N2CCN(Cc3cccc(NC(=O)c4ccco4)c3)CC2)c1 [TCMDC-136323]
% Inhibition: 80.03%

CCOC(=O)c1ccc(NC(=O)Nc2cccc(-c3ccc(-c4nc5cccc(C)c5[nH]4)s3)c2)cc1 [TCMDC-133258]
% Inhibition: -27.38%

Cl.Oc1ccc(Nc2nc(N3CCCC3)c3ccccc3n2)cc1 [TCMDC-123532]
% Inhibition: 79.67%

Oc1ccc(Cl)cc1Nc1nc(C(F)(F)F)nc2ccccc12 [TCMDC-125147]
% Inhibition: -61.42%

N#Cc1cccc(C(=O)N2CCOC(CCN3CCC(c4ccccc4)CC3)(c3ccc(Cl)c(Cl)c3)C2)c1 (stereo not drawn) [TCMDC-135335]
% Inhibition: 20.78%
